For experiment [1], the target named is Acetylcholinesterase (Homo sapiens) (UniProt P22303). Briefly: Acetylcholinesterase (AChE) small molecule antagonists: enzyme-based qHTS assay (AID 1347397; calls by dose curve; further: nearly all actives have a fitted effect of over 55% in size). Particulars: Potency: AChE enzyme activity inhibition; outcome: AChE enzyme activity inhibition. In a few lines: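 First, recombinant human AChE (50 mU/mL as dispensed) received test compound or DMSO. Second, plates stood 30 min at room temperature. Third, DTNB and acetylthiocholine were added, followed by 10 min at room temperature and colorimetric detection.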
In general terms: Quantitative high-throughput screening tests each substance at several concentrations.

Experiment [2] shares this target. Nature of the experiment: Acetylcholinesterase (AChE) small molecule antagonists: fluorescence cell-based qHTS assay (AID 1347398; calls by dose curve; further: nearly all actives have a fitted effect of over 50% in size). To be noted: Potency: AChE activity; outcome: AChE activity. The gist of the method:
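Homogeneous quantitative HTS format. SH-SY5Y cells seeded at 2,000 per well settle overnight at 37 C. Compound pretreatment runs 30 min (37 C, 5% CO2); substrate/probe mix then reacts 40 min at RT before reading 490/520 nm.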

Experiment [3] can be described thus: qHTS assay for small molecule agonists of the p53 signaling pathway - cell viability (AID 651633; calls by dose curve;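 further: p53RE-bla HCT reporter cells with a stable beta-lactamase p53 reporter; series mostly up to about 83 µM; nearly all actives have a fitted effect of over 30% in size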). In a few lines: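 Viability counter-read: CellTiter-Glo luminescence (30 min, room temperature) in the same p53RE-bla plates. These plates had been exposed to compounds for 16 h at 37 C.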
The nature of experiment [4]: qHTS assay to test for compound auto fluorescence at 590 nm (red) in HepG2 cells (AID 720674). In a few lines:
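Red autofluorescence (Ex/Em 540/590 nm, Rose Bengal sodium equivalents) was measured in HepG2 cells, 2,000 per well in MEM plus 10% FBS, plated overnight at 37 C. Readings were taken 1 hr after adding 23 nL compound or DMSO, at 37 C and 5% CO2.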

Experiment [5] is described as follows: qHTS assay to test for compound auto fluorescence at 460 nm (blue) in HEK293 cells (AID 720678). In a few lines:
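Blue-channel (Ex/Em 405/460 nm) intensity measured in HEK293 cultures after overnight compound exposure at 37C; signal expressed relative to triamterene. Cells plated 2,000 per well in 10% dialyzed FBS medium and allowed 4-5 hr to attach.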

Experiment [6] in a line: qHTS assay to test for compound auto fluorescence at 590 nm (red) in HEK293 cells (AID 720679). The gist of the method:
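Red-channel autofluorescence (Ex/Em 540/590 nm; Rose Bengal sodium reference) was measured after overnight 37C, 5% CO2 exposure of attached HEK293 cells, 2,000 per well in medium with 10% dialyzed FBS.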

Experiment [7] is described as follows: qHTS assay to test for compound auto fluorescence at 535 nm (green) in HepG2 cell free culture (AID 720686).
The nature of experiment [8]: qHTS assay to test for compound auto fluorescence at 460 nm (blue) in HepG2 cells (AID 720687). In a few lines:
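Blue-channel autofluorescence (Ex/Em 405/460 nm, triamterene-equivalent) was measured after 1 hr compound exposure at 37 C, 5% CO2. Cells were HepG2, plated overnight at 37 C in MEM plus 10% FBS.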

Experiment [9] can be described thus: qHTS assay to identify small molecule antagonists of the glucocorticoid receptor (GR) signaling pathway - cell viability counter screen (AID 720693). Further: nearly all actives have a fitted effect of over 55% in size.
Experiment [10] in a line: qHTS assay for identifying genotoxic compounds that show differential cytotoxicity against isogenic chicken DT40 cell lines with known DNA damage response pathways - wild type cell line (AID 743012). Further: nearly all actives have a fitted effect of over 60% in size. Further: potency means the concentration at half of the fitted maximal effect. The gist of the method: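 Viability by ATP luminescence (CellTiter-Glo, 30 min RT) after 40 h compound treatment at 37 C/5% CO2, using 300 parental DNA repair-proficient DT40 cells per well.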

A short description of experiment [11]: qHTS assay for identifying genotoxic compounds that show differential cytotoxicity against isogenic chicken DT40 cell lines with known DNA damage response pathways - Rev3 mutant cell line (AID 743014). Further: nearly all actives have a fitted effect of over 55% in size. Further: potency means the concentration at half of the fitted maximal effect.
A short description of experiment [12]: qHTS assay to identify small molecule antagonists of the androgen receptor (AR) signaling pathway - cell viability counter screen (AID 743033; further: nearly all actives have a fitted effect of over 45% in size).
A short description of experiment [13]: qHTS assay to identify small molecule antagonists of the thyroid receptor (TR) signaling pathway - cell viability counter screen (AID 743064). Further: nearly all actives have a fitted effect of over 50% in size. Further: potency means the concentration at half of the fitted maximal effect. In a few lines: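 GH3.TRE-Luc cells, 4 h pre-plating; cpd + T3 1 nM final; 37 °C 23.5 h; CellTiter-Fluor 30 min; fluorescence read.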
The target in experiment [14] is Estrogen receptor (Homo sapiens) (UniProt P03372). Briefly: qHTS assay to identify small molecule agonists of the estrogen receptor alpha (ER-alpha) signaling pathway (AID 743075; calls by dose curve;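 further: HEK293 GripTite cells with ER-alpha and UAS-driven beta-lactamase reporter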).
Experiment [15] shares this target. Nature of the experiment: qHTS assay to identify small molecule agonists of the estrogen receptor alpha (ER-alpha) signaling pathway using the BG1 cell line (AID 743079). Further: nearly all actives have a fitted effect of over 20% in size.
Experiment [16] addresses Nuclear receptor subfamily 1 group I member 2 (Homo sapiens) (UniProt O75469). Briefly: CYP3A4 induction through human pregnane X receptor (PXR) by small molecules, qHTS assay (AID 1346984). Further: nearly all actives have a fitted effect of over 40% in size. The gist of the method: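 Read-out is luminescence after One-Glo addition, following a 3 hr, 37C incubation with Luciferin-IPA CYP3A4 substrate (3uM final). Before that, compounds were on DPX-2 cells (HepG2 co-transfected with PXR element plus CYP3A4-promoter luciferase) for 24 hr at 37C.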

Experiment [17] shares this target. Briefly: Human pregnane X receptor (PXR) activation by small molecules, qHTS assay (AID 1346985). Further: nearly all actives have a fitted effect of over 40% in size. Further: potency means the concentration at half of the fitted maximal effect. In a few lines: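 DPX-2 cells (HepG2 co-transfected with a PXR response element and a CYP3A4-promoter luciferase construct) were seeded at 2,000 per well, rested 5 hr at 37C, then exposed to DMSO-dissolved compounds for 24 hr. Activation was read as luciferase luminescence.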

The subject of experiment [18] is thyroid hormone receptor (rat, GH3 cells). Nature of the experiment: qHTS assay to identify small molecule agonists of the thyroid receptor (TR) signaling pathway (AID 743066; calls by dose curve).
Experiment [19] is described as follows: qHTS assay to identify small molecule antagonists of the estrogen receptor alpha (ER-alpha) signaling pathway - cell viability counter screen (AID 743074; calls by dose curve;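 further: HEK293 cells carrying ER-alpha-UAS-bla reporter stimulated with 17beta-estradiol; nearly all actives have a fitted effect of over 45% in size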).
Experiment [20] has as its target Peroxisome proliferator-activated receptor gamma (Homo sapiens) (UniProt P37231). Briefly: qHTS assay to identify small molecule agonists of the peroxisome proliferator-activated receptor gamma (PPARg) signaling pathway (AID 743094; active means well fitted activation curve with a large enough effect in the signal ratio in the repeat runs, not every such curve was filed as active; the % refers to the signal ratio). In a few lines:
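Agonist activity was taken from a beta-lactamase reporter (FRET substrate, 1 h at room temperature) in HEK293H cells carrying a PPARg UAS-bla construct. Compounds in DMSO were incubated 17 h at 37C after a 5 h cell pre-incubation.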

The structures appear in SMILES notation. “And” between values parts separate entries of the source, which are not always exact repeats. Identical values can stand only once. Records with an inconclusive call do not appear. The source made the active and inactive calls. Unless noted, the call rests on the fitted dose curve; in most records, active means well fitted curve in the direction sought with a large enough effect in the repeat runs; inconclusive means weak or mixed curves; inactive means no such curve, though single readings can be large; an effect the other way counts as inactive or inconclusive.

Sequence of Acetylcholinesterase (Homo sapiens) (P22303 whole entry, looked up): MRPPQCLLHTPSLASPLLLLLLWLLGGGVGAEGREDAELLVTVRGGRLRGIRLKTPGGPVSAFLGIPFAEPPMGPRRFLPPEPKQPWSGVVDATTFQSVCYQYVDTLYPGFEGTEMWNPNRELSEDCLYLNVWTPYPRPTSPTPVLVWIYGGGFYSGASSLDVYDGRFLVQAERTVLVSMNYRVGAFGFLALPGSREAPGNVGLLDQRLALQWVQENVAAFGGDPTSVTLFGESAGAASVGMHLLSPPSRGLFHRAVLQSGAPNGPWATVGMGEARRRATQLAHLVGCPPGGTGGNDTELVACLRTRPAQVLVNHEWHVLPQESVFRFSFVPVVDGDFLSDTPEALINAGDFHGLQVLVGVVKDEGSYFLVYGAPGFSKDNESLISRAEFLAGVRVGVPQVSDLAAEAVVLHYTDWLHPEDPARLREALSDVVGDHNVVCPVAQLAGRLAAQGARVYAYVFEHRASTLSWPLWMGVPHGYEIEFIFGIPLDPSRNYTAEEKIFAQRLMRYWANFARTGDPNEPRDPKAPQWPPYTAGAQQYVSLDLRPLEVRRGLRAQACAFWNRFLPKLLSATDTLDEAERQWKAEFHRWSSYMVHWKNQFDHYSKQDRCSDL
Sequence of Estrogen receptor (Homo sapiens) (P03372 whole entry, looked up): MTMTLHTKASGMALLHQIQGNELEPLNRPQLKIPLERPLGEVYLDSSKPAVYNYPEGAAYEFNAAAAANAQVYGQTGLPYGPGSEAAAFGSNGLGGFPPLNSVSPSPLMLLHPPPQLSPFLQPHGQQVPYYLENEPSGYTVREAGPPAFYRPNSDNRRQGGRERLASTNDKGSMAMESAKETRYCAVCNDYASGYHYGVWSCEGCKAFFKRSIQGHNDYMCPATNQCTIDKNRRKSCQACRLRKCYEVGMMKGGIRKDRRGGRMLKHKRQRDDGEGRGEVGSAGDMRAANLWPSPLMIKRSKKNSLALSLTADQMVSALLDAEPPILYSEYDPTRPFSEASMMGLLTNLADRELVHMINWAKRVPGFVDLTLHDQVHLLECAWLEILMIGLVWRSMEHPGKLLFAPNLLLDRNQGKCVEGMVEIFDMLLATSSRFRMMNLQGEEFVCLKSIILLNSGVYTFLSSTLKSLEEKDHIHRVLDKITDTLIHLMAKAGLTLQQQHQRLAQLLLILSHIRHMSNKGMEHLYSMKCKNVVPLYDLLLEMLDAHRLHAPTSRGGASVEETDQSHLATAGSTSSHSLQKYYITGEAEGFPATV
Sequence of Peroxisome proliferator-activated receptor gamma (Homo sapiens) (P37231 whole entry, looked up): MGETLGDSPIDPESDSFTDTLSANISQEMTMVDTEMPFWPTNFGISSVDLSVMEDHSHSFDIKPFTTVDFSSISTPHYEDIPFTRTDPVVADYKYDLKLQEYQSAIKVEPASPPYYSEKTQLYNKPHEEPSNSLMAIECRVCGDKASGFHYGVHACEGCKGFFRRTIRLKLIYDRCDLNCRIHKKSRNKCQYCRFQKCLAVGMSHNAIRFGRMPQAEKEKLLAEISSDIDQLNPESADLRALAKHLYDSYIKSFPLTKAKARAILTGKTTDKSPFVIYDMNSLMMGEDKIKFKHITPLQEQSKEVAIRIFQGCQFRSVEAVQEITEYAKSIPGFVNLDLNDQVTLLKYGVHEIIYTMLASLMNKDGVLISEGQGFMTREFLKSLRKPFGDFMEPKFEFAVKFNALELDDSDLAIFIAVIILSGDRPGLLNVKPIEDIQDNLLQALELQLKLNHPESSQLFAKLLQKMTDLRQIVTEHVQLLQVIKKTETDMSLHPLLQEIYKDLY

For `CC(=O)OC(C)=O`, the Potency entry in experiment [1] and in experiment [2] was “inactive” throughout.
In the case of `Clc1ccc(Cl)c(Cl)c1Cl`, the Potency result in experiment [1] and in experiment [2] was “inactive” throughout.
Consider `F/C(COc1ccc2c(c1)[nH]c1ccccc12)=C1/CN2CCC1CC2`, for which the Potency result in experiment [3], in experiment [5], in experiment [7], in [8], in experiment [9] and in experiment [12] was “inactive” each time. Also, the Potency entry in experiment [14], in experiment [15] and in [16] was “inactive” throughout. Further, the molecule was classed as inactive in experiment [4] and in experiment [6]. Moreover, the Potency in experiment [10] is 5.96 µM (active); in [11], 8.41 µM (active); in experiment [13] it was 7.5 µM (active); in experiment [17] it was 22.4 µM (active).
Turning to `Cc1ccc(C)cc1`, the Potency entry in experiment [1] and in [2] was “inactive” in each case.
For the molecule `Cc1c(N)cccc1N`, the Potency entry in experiment [1] and in [2] was “inactive” each time.
As for `CCOC(=O)C1(c2ccccc2)CCCN(C)CC1` (stereo not drawn), the Potency entry in [3], in [5], in experiment [7], in [8], in [9] and in [10] was “inactive” in each case. Further, the Potency result in [11], in experiment [12], in [13], in experiment [18], in [19] and in experiment [14] was “inactive” each time. The Potency result in experiment [15] and in experiment [20] was “inactive” each time. Besides, the molecule was classed as inactive in [4].
With `c1ccc(-c2ccccc2-c2ccccc2)cc1`, the Potency entry in experiment [1] and in experiment [2] was “inactive” in each case.
As to `C1CN(P2(N3CC3)=NP(N3CC3)(N3CC3)=NP(N3CC3)(N3CC3)=N2)CCO1` (stereo not drawn), the Potency result in [3], in experiment [5], in experiment [7], in [8], in experiment [12] and in [13] was “inactive” throughout. In addition, the Potency entry in experiment [18], in [14], in experiment [15] and in experiment [20] was “inactive” throughout. Moreover, the call in [6] was inactive. For the same molecule, the Potency was 3.76 µM (active) in experiment [10] and 0.168 µM (active) in [11].
Take `O=C(Cl)c1cccc(C(=O)Cl)c1`: the Potency entry in [1] and in experiment [2] was “inactive” each time.
For the molecule `CC(C)[C@@]1(NC(=O)[C@@H]2C[C@@H]3c4cccc5[nH]cc(c45)C[C@H]3N(C)C2)O[C@@]2(O)[C@@H]3CCCN3C(=O)[C@H](Cc3ccccc3)N2C1=O`, the Potency entry in experiment [3], in [5], in [7], in experiment [9], in [12] and in [18] was “inactive” in each case. In addition, the Potency entry in experiment [19], in experiment [14] and in [15] was “inactive” each time. The molecule was called inactive in experiment [4] and in experiment [6]. In addition, the Potency in experiment [10] is 29.8 µM (active); in [13], 23.7 µM (active) and 21.1 µM (active).
On to `CN1[C@@H]2CC[C@H]1CC(OC1c3ccccc3CCc3ccccc31)C2` (stereo partly drawn), for which the Potency entry in experiment [3], in experiment [5], in experiment [7], in experiment [8], in [9] and in [12] was “inactive” throughout. The Potency entry in experiment [18], in experiment [19], in [14], in [15], in [20] and in experiment [16] was “inactive” throughout. For the same molecule, in [17], the Potency result was “inactive”. For the same molecule, the call in experiment [6] was inactive. The Potency was 7.17 µM (active) in experiment [10], 10.1 µM (active) in experiment [11] and 2.85 µM (active) in experiment [13].
`C=CCOc1c(Br)cc(C(C)(C)c2cc(Br)c(OCC=C)c(Br)c2)cc1Br`: the Potency result in experiment [1] and in [2] was “inactive” each time.
Regarding `Clc1cc(Cl)c(-c2c(Cl)c(Cl)cc(Cl)c2Cl)cc1Cl`, the Potency entry in experiment [1] and in experiment [2] was “inactive” throughout.
As for `CN(C)CCCCCCN(C)C` (tested in a mixture with another compound), the result in experiment [4] and in experiment [6] was inactive. Further, the Potency result in [5], in experiment [9], in [11], in experiment [13] and in experiment [18] was “inactive” in each case.
Take `C[C@@H]1[C@@H]2Cc3ccc(O)cc3[C@@]1(C)CCN2CCc1ccccc1`: the Potency result in [3], in experiment [8], in [9], in experiment [19] and in [14] was “inactive” in each case. Besides, the Potency was 9.57 µM (active) in experiment [11] and 60.4 µM (active) in experiment [13].

Values taken from PubChem BioAssay (Tox21).
